# Measured values from publication PMC11062922 (Nature Chemical Biology, 2023).
# Where two headings read alike, the source gives them in different places.
# Columns and labels:
# FER = details: read-out: apparent Kd, n = 1
# FLT4 = details: read-out: apparent Kd, n = 1
substance,measurement,setting,value
Lestaurtinib,potency estimated from few doses,"FER; compound concentrations:100 nM and 1000 nM (sheet 'Lestaurtinib' of Supplementary Table 1),run:Lestaurtinib_02496_R1,Plate:MR013",306 nM
same,potency estimated from few doses,"FER; compound concentrations:100 nM and 1000 nM (sheet 'Lestaurtinib' of Supplementary Table 1),run:Lestaurtinib_02566_R1,Plate:MR014",269 nM
same,potency estimated from few doses,"FER; compound concentrations:100 nM and 1000 nM (sheet 'Lestaurtinib' of Supplementary Table 1),run:Lestaurtinib_02572_R2,Plate:MR015",259 nM
same,potency estimated from few doses,"FER; compound concentrations:100 nM and 1000 nM (sheet 'Lestaurtinib' of Supplementary Table 1),run:Lestaurtinib_02572_R3,Plate:MR015",447 nM
same,potency estimated from few doses,"FER; compound concentrations:100 nM and 1000 nM (sheet 'Lestaurtinib' of Supplementary Table 1),run:Lestaurtinib_02584_R1,Plate:MR017",332 nM
same,potency estimated from few doses,"FER; compound concentrations:100 nM and 1000 nM (sheet 'Lestaurtinib' of Supplementary Table 1),run:Lestaurtinib_02584_R3,Plate:MR017",351 nM
same,potency estimated from few doses,"FER; compound concentrations:100 nM and 1000 nM (sheet 'Lestaurtinib' of Supplementary Table 1),run:Lestaurtinib_02601_R2,Plate:MR018",394 nM
same,potency estimated from few doses,"FER; compound concentrations:100 nM and 1000 nM (sheet 'Lestaurtinib' of Supplementary Table 1),run:Lestaurtinib_02601_R3,Plate:MR018",42.4 nM
same,potency estimated from few doses,"FER; compound concentrations:100 nM and 1000 nM (sheet 'Lestaurtinib' of Supplementary Table 1),run:Lestaurtinib_02606_R2,Plate:MR019",83.6 nM
same,potency estimated from few doses,"FER; compound concentrations:100 nM and 1000 nM (sheet 'Lestaurtinib' of Supplementary Table 1),run:Lestaurtinib_02606_R3,Plate:MR019",355 nM
same,potency estimated from few doses,"FER; compound concentrations:100 nM and 1000 nM (sheet 'Lestaurtinib' of Supplementary Table 1),run:Lestaurtinib_02624_R3,Plate:MR020",365 nM
same,potency estimated from few doses,"FER; compound concentrations:100 nM and 1000 nM (sheet 'Lestaurtinib' of Supplementary Table 1),run:Lestaurtinib_02724_R2,Plate:MR021",436 nM
same,potency estimated from few doses,"FER; compound concentrations:100 nM and 1000 nM (sheet 'Lestaurtinib' of Supplementary Table 1),run:Lestaurtinib_02748_R1,Plate:MR024",268 nM
same,potency estimated from few doses,"FER; compound concentrations:100 nM and 1000 nM (sheet 'Lestaurtinib' of Supplementary Table 1),run:Lestaurtinib_02748_R3,Plate:MR024",278 nM
same,potency estimated from few doses,"FER; compound concentrations:100 nM and 1000 nM (sheet 'Lestaurtinib' of Supplementary Table 1),run:Lestaurtinib_02752_R1,Plate:MR025",356 nM
same,potency estimated from few doses,"FER; compound concentrations:100 nM and 1000 nM (sheet 'Lestaurtinib' of Supplementary Table 1),run:Lestaurtinib_02752_R2,Plate:MR025",297 nM
same,potency estimated from few doses,"FER; compound concentrations:100 nM and 1000 nM (sheet 'Lestaurtinib' of Supplementary Table 1),run:Lestaurtinib_02752_R3,Plate:MR025",327 nM
same,potency estimated from few doses,"FER; compound concentrations:100 nM and 1000 nM (sheet 'Lestaurtinib' of Supplementary Table 1),run:Lestaurtinib_02765_R1,Plate:MR026",564 nM
same,potency estimated from few doses,"FER; compound concentrations:100 nM and 1000 nM (sheet 'Lestaurtinib' of Supplementary Table 1),run:Lestaurtinib_02765_R2,Plate:MR026",481 nM
same,potency estimated from few doses,"FER; compound concentrations:100 nM and 1000 nM (sheet 'Lestaurtinib' of Supplementary Table 1),run:Lestaurtinib_02765_R3,Plate:MR026",549 nM
same,potency estimated from few doses,"FER; compound concentrations:100 nM and 1000 nM (sheet 'Lestaurtinib' of Supplementary Table 1),run:Lestaurtinib_02766_R1,Plate:MR027",277 nM
same,potency estimated from few doses,"FER; compound concentrations:100 nM and 1000 nM (sheet 'Lestaurtinib' of Supplementary Table 1),run:Lestaurtinib_02766_R2,Plate:MR027",25.3 nM
same,potency estimated from few doses,"FER; compound concentrations:100 nM and 1000 nM (sheet 'Lestaurtinib' of Supplementary Table 1),run:Lestaurtinib_02766_R3,Plate:MR027",321 nM
same,potency estimated from few doses,"FER; compound concentrations:100 nM and 1000 nM (sheet 'Lestaurtinib' of Supplementary Table 1),run:Lestaurtinib_02795_R1,Plate:MR022",454 nM
same,potency estimated from few doses,"FER; compound concentrations:100 nM and 1000 nM (sheet 'Lestaurtinib' of Supplementary Table 1),run:Lestaurtinib_02795_R2,Plate:MR022",356 nM
same,potency estimated from few doses,"FER; compound concentrations:100 nM and 1000 nM (sheet 'Lestaurtinib' of Supplementary Table 1),run:Lestaurtinib_02795_R3,Plate:MR022",372 nM
same,potency estimated from few doses,"FER; compound concentrations:100 nM and 1000 nM (sheet 'Lestaurtinib' of Supplementary Table 1),run:Lestaurtinib_02802_R2,Plate:MR029",296 nM
same,potency estimated from few doses,"FER; compound concentrations:100 nM and 1000 nM (sheet 'Lestaurtinib' of Supplementary Table 1),run:Lestaurtinib_02802_R3,Plate:MR029",12.4 nM
same,potency estimated from few doses,"FER; compound concentrations:100 nM and 1000 nM (sheet 'Lestaurtinib' of Supplementary Table 1),run:Lestaurtinib_03172_R2,Plate:MR031",386 nM
same,potency estimated from few doses,"FER; compound concentrations:100 nM and 1000 nM (sheet 'Lestaurtinib' of Supplementary Table 1),run:Lestaurtinib_03172_R3,Plate:MR031",315 nM
same,potency estimated from few doses,"FER; compound concentrations:100 nM and 1000 nM (sheet 'Lestaurtinib' of Supplementary Table 1),run:Lestaurtinib_03252_R2,Plate:MR032",25 nM
same,potency estimated from few doses,"FER; compound concentrations:100 nM and 1000 nM (sheet 'Lestaurtinib' of Supplementary Table 1),run:Lestaurtinib_03260_R1,Plate:MR033",469 nM
same,potency estimated from few doses,"FER; compound concentrations:100 nM and 1000 nM (sheet 'Lestaurtinib' of Supplementary Table 1),run:Lestaurtinib_03260_R2,Plate:MR033",487 nM
same,potency estimated from few doses,"FER; compound concentrations:100 nM and 1000 nM (sheet 'Lestaurtinib' of Supplementary Table 1),run:Lestaurtinib_03260_R3,Plate:MR033",351 nM
same,potency estimated from few doses,"FLT4; compound concentrations:100 nM and 1000 nM (sheet 'Lestaurtinib' of Supplementary Table 1),run:Lestaurtinib_02339_R1,Plate:MR001",345 nM
same,potency estimated from few doses,"FLT4; compound concentrations:100 nM and 1000 nM (sheet 'Lestaurtinib' of Supplementary Table 1),run:Lestaurtinib_02339_R2,Plate:MR001",300 nM
same,potency estimated from few doses,"FLT4; compound concentrations:100 nM and 1000 nM (sheet 'Lestaurtinib' of Supplementary Table 1),run:Lestaurtinib_02364_R2,Plate:MR002",289 nM
